Shown are actives, neighbours in structure and some others; about 6.9% of the full set was active somewhere.
Her2 expr inh – inhibitors of human Her2 kinase expression; HER2 level % of control, % at 10 µM; SKBR-3 HER2 protein level, AlphaScreen, 18-24 h; active compounds read low; AID 645; 65,000 tested, 0.69% active;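 active = HER2 level under 5% of the carrier-only control; inconclusive = no clear call, values can overlap the other calls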;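 also: 100% = DMSO carrier and 0% = 500 nM PU-H71 HSP90 inhibitor; lower value means stronger loss of Her2 protein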
FXIa inh mix – factor XIa (human) inhibition, mixture screen; P03951; purified FXIa, fluorogenic substrate, pooled mixtures; inhibition, % at 5 µM; 62,000 tested, 0.19% active;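 also: each value is inhibition by a whole ten-compound pool holding the compound; 0% = enzyme with no mixture and 100% = wells lacking enzyme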
FXIIa mix inh – inhibitors of human coagulation factor XIIa, pooled mixtures | purified FXIIa, fluorogenic substrate | inhibition, % at 5 µM | P00748 | 62,000 tested, 0.2% active;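 also: 0% = enzyme without compound and 100% = no enzyme blank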
M1 antagonist – M1 muscarinic receptor (rat) antagonism. B-score at 10 µM. CHO-M1 cells, Fluo-4 calcium, ACh EC80 antagonist mode; active compounds read low. AID 628. 64,000 tested, 3.4% active. P08482;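 active = calcium fluorescence response, raw or row-and-column corrected B-score, differing from the plate sample mean either way at a set confidence level, mostly lower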
Target sequence (P08482 whole entry, looked up): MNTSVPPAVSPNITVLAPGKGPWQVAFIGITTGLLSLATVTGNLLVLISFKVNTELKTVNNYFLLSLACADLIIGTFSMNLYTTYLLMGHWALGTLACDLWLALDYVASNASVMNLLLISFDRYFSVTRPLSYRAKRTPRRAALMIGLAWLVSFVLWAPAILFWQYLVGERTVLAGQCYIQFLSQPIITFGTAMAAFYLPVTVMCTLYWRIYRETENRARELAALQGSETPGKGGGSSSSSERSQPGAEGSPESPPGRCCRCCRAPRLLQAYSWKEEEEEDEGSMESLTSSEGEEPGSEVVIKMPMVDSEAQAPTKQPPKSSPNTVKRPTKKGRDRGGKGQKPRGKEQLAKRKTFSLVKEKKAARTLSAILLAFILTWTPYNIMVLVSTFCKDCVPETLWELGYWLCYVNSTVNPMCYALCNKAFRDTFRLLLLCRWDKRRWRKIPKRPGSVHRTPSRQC
JNK3 blocker – blocks human JNK3 kinase activity; 60,000 tested, 0.61% active; inhibition, % at 8 µM; purified JNK3 kinase activity, HTS; P53779; in the data active = inhibition above about 17%;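 also: 0% = DMSO and 100% = reference inhibitor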
M1 ag – M1 muscarinic receptor agonism. B-score at 10 µM. AID 626. CHO-M1 cells, Fluo-4 calcium fluorescence, agonist mode; active compounds read high. 64,000 tested, 3% active;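 active = fluorescence rise, raw or as B-score row- and column-corrected plate score, outside the 99.7% band of its plate's samples, either direction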
M1 ag confirm – confirmation of rat M1 muscarinic receptor agonists | 1,700 tested, 19% active | AID 1488 | shares compounds with M1 ag | fluorescence change (max-min) at 10 µM | CHO-M1 cells, Fluo-4 calcium fluorescence, agonist mode; actives lie on both sides;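 active = fluorescence change differs from the solvent-only DMSO control mean at a set confidence level in both duplicate runs; inconclusive = differs from solvent-only control mean in just one of two runs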;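 also: an EC20 dose of acetylcholine follows compound addition during the same imaging run; raw fluorescence intensity difference in instrument units with no normalization to controls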
M4 ag counter – rat M4 muscarinic agonism, M1 counter-screen. CHO M4/Gqi5 cells, Fluo-4 calcium fluorescence, agonist mode; actives lie on both sides. shares compounds with M1 ag. 1,700 tested, 9% active. AID 1741. fluorescence change (max-min) at 10 µM;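 active = fluorescence change differing from the plate's solvent-only control wells at 99.7% confidence in both duplicates, whether higher or lower; inconclusive = differs from solvent controls in only one of two duplicates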
Starred values were filed as active, the others as inactive; ? = inconclusive; nt = no result given. Rule as the data show it, unless noted: active = inhibition above about 20% (passing the limit was not always enough); inactive = the rest.

SMILES | Her2 expr inh | FXIa inh mix | FXIIa mix inh | M1 antagonist | JNK3 blocker | M1 ag | M1 ag confirm | M4 ag counter
COc1cccc(-c2nnc(SCC(=O)Nc3ccc(OC)c(OC)c3)n2N)c1 | 100 | 3 | -1 | -0.1 | 0 | 0.74 | nt | nt
O=C1CSC(c2cn(-c3ccccc3)nc2-c2cccs2)N1CC1CCCO1 (stereo not given) | 80 | 7 | 3 | 0.14 | 8 | 0.91 | nt | nt
CCn1nc(NC(=O)c2cccnc2)c2cc3ccccc3nc21 | 137 | 8 | -1 | -0.096 | -11 | 5* | -30* | -92*
O=C(CSc1nc(-c2ccncc2)nn1CC(=O)N1CCCCC1)NC1CCCC1 | 238 | 3 | 2 | 0.021 | nt | -0.17 | nt | nt
COc1ccc(-c2noc(CN(C)S(=O)(=O)c3ccccc3)n2)cc1OC | 76 | 14 | -3 | -0.36 | -6 | -0.51 | nt | nt
C=CCOC(=O)C1=C(C)OC(N)=C(C#N)C1c1ccoc1 (stereo not given) | 97 | 5 | -1 | 0.74 | 3 | 21* | 12 | 0.98
O=C(NCC(c1ccc(F)cc1)N1CCOCC1)c1ccc(Br)o1 (stereo not given) | 69 | 0 | 5 | -0.19 | nt | -0.082 | nt | nt
Cc1ccccc1OCC(O)Cn1c(SC(C)C)nc2c1c(=O)[nH]c(=O)n2C (stereo not given) | 98 | 1 | 14 | -0.76 | 5 | 6.9* | -16 | -28
CCc1cc2c(N[C@@H](C)C(=O)O)ncnc2s1 | 96 | 1 | -19 | 0.68 | 1 | 1.2 | nt | nt
CCOCCCNC(=O)CCCn1nc(C)n2c(cc3sccc32)c1=O | 97 | 2 | 2 | -0.41 | 3 | 0.51 | nt | nt
CCCCOc1[nH]c2nc(-c3ccco3)n(Cc3ccco3)c(=N)c2c1C#N | 107 | -2 | -1 | -0.032 | 0 | 15* | 18 | 6.2
CCN(CC)S(=O)(=O)c1ccc(S(=O)(=O)Nc2ccc(C(=O)N3CCCC3)cc2)cc1 | 96 | -5 | -20 | 0.88 | 0 | 2.2* | -9.5 | -30
Cn1c(CN2CCCC2)nc2cc(NS(=O)(=O)c3ccccc3)ccc21 | 87 | 7 | 2 | 1.3 | -2 | 0.32 | nt | nt
COc1ccc(CCN(Cc2cccs2)S(=O)(=O)c2ccc(-n3cnnn3)cc2)cc1OC | 95 | 6 | 5 | -0.32 | 2 | 4.5* | ? | -66*
Cc1ccc2c(COn3nnc4ccc(S(=O)(=O)N(C)C)cc43)cc(=O)oc2c1C | 96 | 9 | 2 | -0.019 | -2 | 21* | -10 | -29
COc1ccc(CNC(=O)C(C#N)c2nc3ccccc3nc2N2CCCC2)cc1 (stereo not given) | 100 | 4 | 3 | -6.9* | -11 | 165* | 373* | 562*
COCCNC(=O)c1ccccc1NC(=O)C1COc2ccccc2O1 (stereo not given) | 106 | 7 | 2 | -0.29 | nt | 5.7* | -29* | -120*
O=C1SC(SCc2ccccc2)=N/C1=C\c1ccco1 | 75 | 5 | 7 | -0.48 | 2 | 4.7 | nt | nt
Cc1ccc(SCc2nc(-c3ccccc3)no2)cc1 | 129 | 9 | 13 | -0.66 | 3 | -0.91 | nt | nt
C=C(C)CN1CCN(c2c(CCC#N)c(C)c(C#N)c3nc4ccccc4n23)CC1 | 85 | nt | nt | 0.065 | -1 | 5.7* | 7.4 | 0.77
Cc1onc(-c2ccccc2Cl)c1C(=O)N1CCN=C1SCc1cccnc1 | 88 | 3 | -15 | -0.77 | 2 | -1 | nt | nt
CCOC(=O)N1CCC(NC(=O)c2cnc3n(c2=O)CCS3)CC1 | 105 | -1 | 11 | 0.13 | -2 | -0.019 | nt | nt
CCc1sc(NS(C)(=O)=O)nc1-c1ccccc1 | nt | 2 | -20 | -0.023 | -11 | -0.019 | nt | nt
CC(C)N1CCc2c(sc(NC(=O)c3ccc(S(=O)(=O)N4CCOCC4)cc3)c2C(N)=O)C1 | 97 | 1 | 1 | -0.21 | -12 | 8.9* | 13 | 3.8
O=C(CSc1nc2ccccc2c(=O)n1Cc1ccco1)N1CCCCCC1 | 79 | -4 | 3 | -1.1 | 13 | 2* | ? | -62
SMILES | Her2 expr inh | FXIa inh mix | FXIIa mix inh | M1 antagonist | JNK3 blocker | M1 ag | M1 ag confirm | M4 ag counter
CS(=O)(=O)N(CC(=O)N1CCOCC1)c1ccc2c(c1)OCO2 | 93 | -2 | 11 | -0.23 | -5 | -0.072 | nt | nt
N#CC(c1nc2ccccc2nc1N1CCCC1)S(=O)(=O)c1cccs1 (stereo not given) | 76 | -6 | 13 | 0.69 | 3 | 0.35 | nt | nt
CCCS(=O)(=O)c1nc(S(=O)(=O)c2ccc(C)cc2)c(N2CCCC2)s1 | 81 | 10 | -23 | -0.46 | -3 | -1.5 | nt | nt
O=C(OCC#CCSc1nnc(-c2cccc3ccccc23)o1)c1cccs1 | 85 | -4 | -17 | -1.1 | -5 | 18* | ? | -30
COc1cccc(=O)c2c(C)oc(C)c12 | 92 | -5 | -1 | 0.71 | -1 | 44* | 536* | 502*
CN1C(=O)c2cccc(NCCCN3C(=O)c4ccccc4C3=O)c2C1=O | 120 | 5 | -16 | 1.1 | 2 | 4.8* | 8.1 | 16
CCCc1cc(=O)[nH]c(/N=C(/NC(=O)c2ccccc2)Nc2ccc3c(c2)OCCO3)n1 | 83 | 5 | 6 | 0.83 | -6 | 0.92 | nt | nt
CCC(C(=O)OC)n1cnc2c(nnn2-c2ccc(OC)cc2)c1=O (stereo not given) | 86 | 2 | 3 | 0.31 | 0 | 4.3* | -3.1 | -35
C=CCn1c(SCc2nc3ccccc3nc2C)nnc1-c1ccoc1C | 66 | 9 | 0 | -0.0036 | -4 | -0.53 | nt | nt
CCOc1ccc(/C=c2\sc3nc(-c4ccco4)nn3c2=O)cc1OCC | 69 | 4 | 0 | 0.16 | 7 | 105* | ? | 47
CCOC(=O)c1oc2ccc(Br)cc2c1CSc1nnc(C)s1 | 94 | 3 | 0 | 0.54 | -11 | 0.79 | nt | nt
COc1ccc(CNC(=O)c2ccc3c(c2)N(C)C(=O)CS3=O)cc1 (stereo not given) | 100 | 0 | -16 | 0.012 | 2 | -0.17 | nt | nt
CCn1c(SCC(=O)Nc2ccccc2N2CCCCC2)nc2c1c(=O)n(C)c(=O)n2C | 77 | 7 | 6 | -1.3 | -2 | 2* | -17 | -13
COc1ccc(C2=CC(c3ccc(C)cc3)n3nnnc3N2)cc1 (stereo not given) | 122 | nt | nt | -0.42 | 0 | 9.6* | 3.3 | -32
CC1(C)CC(=O)C=C(Nc2ccccc2NC(=O)c2cnccn2)C1 | 167 | 2 | 18 | -1.8* | nt | 21* | -13 | -23
CCC(=O)N1CN(S(=O)(=O)c2ccc(C)cc2)CC1C (stereo not given) | 99 | nt | nt | 0.18 | 1 | 0.82 | nt | nt
Cn1nc(CC(=O)Nc2ccc3c(c2)CCC3)c2ccccc2c1=O | 55 | 13 | 4 | -2 | -2 | 11* | 33 | 20
CCCn1c(C2CC(=O)N(c3cc(OC)ccc3OC)C2)nc2ccccc21 (stereo not given) | 113 | 0 | -14 | -0.24 | -1 | 3.7* | -14 | -56

From PubChem BioAssay
